# Results: publication PMC7862700, “An all-to-all approach to the identification of sequence-specific readers for epigenetic DNA modifications on cytosine”
# Assays:
# Assay in all cases: DAPPL (digital affinity profiling via proximity ligation, sequencing); 10 mM Tris-HCl pH 7.5, 50 mM NaCl, 1 mM DTT, 4% glycerol, room temperature, 30 min; GST-TFs on glutathione beads, 16-mer random dsDNA library, 0.1% formaldehyde crosslink after washing; high values mean tight binding
# Settings in all cases: protein: recombinant; tags: N-terminal GST; dsDNA, one strand shown
# [1] = biological target: T1, FLI1 (Homo sapiens, UniProt Q01543 1-452)
# T1 sequence: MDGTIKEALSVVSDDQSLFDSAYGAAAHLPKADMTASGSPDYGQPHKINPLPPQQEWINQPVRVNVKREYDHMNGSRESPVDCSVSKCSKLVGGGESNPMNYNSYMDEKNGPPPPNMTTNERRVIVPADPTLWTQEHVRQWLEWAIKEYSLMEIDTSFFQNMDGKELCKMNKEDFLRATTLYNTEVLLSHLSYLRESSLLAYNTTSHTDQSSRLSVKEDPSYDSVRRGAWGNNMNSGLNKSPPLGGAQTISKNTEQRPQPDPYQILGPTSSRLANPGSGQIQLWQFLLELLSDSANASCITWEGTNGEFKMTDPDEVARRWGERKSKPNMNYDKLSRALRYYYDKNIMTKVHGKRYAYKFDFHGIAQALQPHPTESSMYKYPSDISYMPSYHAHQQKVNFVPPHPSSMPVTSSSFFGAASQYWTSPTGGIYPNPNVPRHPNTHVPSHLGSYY
# How it was run: (§1)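 Pools were built from human transcription factors expressed in yeast as GST fusions, captured on glutathione beads and DNA-barcoded, along with a tag-only sample. Incubation with 200 nmole of a 16-mer random double-stranded DNA library lasted 30 min at room temperature in Tris/NaCl/DTT/glycerol buffer, and was followed by washing, 0.1% formaldehyde crosslinking, proximity ligation, PCR amplification and Illumina NextSeq500 sequencing. Binding signal is the quotient of each hexamer's read frequency for a factor and its frequency for the tag-only sample.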
# [2] = biological target: T2, ELK1 (Homo sapiens, UniProt P19419 1-428)
# T2 sequence: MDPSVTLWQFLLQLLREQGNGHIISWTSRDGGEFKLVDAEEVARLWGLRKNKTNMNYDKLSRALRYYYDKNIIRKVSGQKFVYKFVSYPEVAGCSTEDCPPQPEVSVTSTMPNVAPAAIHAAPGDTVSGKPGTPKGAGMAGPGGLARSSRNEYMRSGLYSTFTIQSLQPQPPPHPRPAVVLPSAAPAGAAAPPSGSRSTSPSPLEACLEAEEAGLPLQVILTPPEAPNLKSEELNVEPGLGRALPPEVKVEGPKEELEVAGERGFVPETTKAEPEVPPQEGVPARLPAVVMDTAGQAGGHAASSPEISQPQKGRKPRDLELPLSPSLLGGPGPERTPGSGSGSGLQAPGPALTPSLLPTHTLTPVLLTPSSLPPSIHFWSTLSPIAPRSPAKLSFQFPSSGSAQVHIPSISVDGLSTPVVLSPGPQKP
# How it was run: as §1
# [3] = biological target: T3, GABPA (Homo sapiens, UniProt Q06546 1-454)
# T3 sequence: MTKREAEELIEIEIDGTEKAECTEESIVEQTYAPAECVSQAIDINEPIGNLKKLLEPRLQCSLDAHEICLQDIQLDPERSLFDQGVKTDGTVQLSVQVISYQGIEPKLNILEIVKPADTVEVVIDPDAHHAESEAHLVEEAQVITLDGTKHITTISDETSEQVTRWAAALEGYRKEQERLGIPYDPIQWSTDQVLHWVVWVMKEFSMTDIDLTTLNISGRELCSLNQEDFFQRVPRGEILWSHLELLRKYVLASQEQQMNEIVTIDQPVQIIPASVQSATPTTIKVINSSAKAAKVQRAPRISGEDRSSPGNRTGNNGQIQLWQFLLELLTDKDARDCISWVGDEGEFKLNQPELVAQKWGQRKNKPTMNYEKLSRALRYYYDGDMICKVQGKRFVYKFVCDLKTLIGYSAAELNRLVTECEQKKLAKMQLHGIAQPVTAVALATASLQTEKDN
# How it was run: as §1
# [4] = biological target: T4, ERG (Homo sapiens, UniProt P11308 1-479)
# T4 sequence: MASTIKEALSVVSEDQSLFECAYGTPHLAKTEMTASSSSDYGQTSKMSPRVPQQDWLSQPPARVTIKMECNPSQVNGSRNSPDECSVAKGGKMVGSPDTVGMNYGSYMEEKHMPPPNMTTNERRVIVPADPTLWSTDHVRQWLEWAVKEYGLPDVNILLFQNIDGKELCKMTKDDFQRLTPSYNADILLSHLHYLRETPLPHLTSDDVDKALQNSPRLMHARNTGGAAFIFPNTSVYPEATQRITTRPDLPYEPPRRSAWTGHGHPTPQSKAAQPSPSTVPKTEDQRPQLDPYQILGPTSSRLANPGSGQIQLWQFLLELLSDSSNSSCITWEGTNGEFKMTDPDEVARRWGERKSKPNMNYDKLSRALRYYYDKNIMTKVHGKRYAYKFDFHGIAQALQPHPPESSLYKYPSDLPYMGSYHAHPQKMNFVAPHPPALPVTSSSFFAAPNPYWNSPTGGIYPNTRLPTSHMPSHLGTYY
# How it was run: as §1
# [5] = biological target: ELF1 (Homo sapiens, UniProt P32519 1-619)
# Sequence of ELF1 (P32519 whole entry): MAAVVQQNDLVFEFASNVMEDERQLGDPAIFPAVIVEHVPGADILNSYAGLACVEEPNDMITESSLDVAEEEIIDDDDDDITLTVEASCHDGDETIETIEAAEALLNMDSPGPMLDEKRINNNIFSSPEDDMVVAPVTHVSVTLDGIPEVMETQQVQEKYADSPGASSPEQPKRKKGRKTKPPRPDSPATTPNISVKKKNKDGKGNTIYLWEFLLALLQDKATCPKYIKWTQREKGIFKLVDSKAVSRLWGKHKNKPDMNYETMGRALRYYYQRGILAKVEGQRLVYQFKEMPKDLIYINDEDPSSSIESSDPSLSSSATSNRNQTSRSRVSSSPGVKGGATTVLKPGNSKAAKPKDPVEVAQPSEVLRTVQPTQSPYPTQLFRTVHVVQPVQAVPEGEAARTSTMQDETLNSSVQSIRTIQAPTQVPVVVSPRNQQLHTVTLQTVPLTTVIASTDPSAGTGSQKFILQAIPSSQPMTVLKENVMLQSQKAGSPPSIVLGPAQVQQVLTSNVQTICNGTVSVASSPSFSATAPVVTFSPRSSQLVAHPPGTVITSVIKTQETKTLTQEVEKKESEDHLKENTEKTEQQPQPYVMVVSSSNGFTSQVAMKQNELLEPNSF
# How it was run: as §1
# [6] = biological target: T5, EHF (Homo sapiens, UniProt Q9NZC4 1-300)
# T5 sequence: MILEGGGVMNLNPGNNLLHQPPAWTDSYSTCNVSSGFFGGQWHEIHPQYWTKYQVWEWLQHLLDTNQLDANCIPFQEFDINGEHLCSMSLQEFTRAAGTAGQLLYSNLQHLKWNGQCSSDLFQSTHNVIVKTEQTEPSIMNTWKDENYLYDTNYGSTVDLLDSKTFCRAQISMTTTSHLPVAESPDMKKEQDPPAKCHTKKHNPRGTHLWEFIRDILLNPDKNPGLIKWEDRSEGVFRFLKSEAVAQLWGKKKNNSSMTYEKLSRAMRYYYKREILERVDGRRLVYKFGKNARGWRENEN
# How it was run: as §1
# [7] = biological target: SPI1 (Homo sapiens, UniProt P17947 1-270)
# How it was run: as §1
# [8] = biological target: SPIB (Homo sapiens, UniProt Q01892 1-262)
# Sequence of SPIB (Q01892 whole entry): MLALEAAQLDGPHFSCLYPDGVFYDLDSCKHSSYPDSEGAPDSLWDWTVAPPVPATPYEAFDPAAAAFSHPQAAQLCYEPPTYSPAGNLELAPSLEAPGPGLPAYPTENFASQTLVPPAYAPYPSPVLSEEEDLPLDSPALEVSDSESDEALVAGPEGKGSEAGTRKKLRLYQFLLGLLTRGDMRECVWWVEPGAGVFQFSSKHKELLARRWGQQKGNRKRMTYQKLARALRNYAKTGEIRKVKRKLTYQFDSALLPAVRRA
# How it was run: as §1
# [9] = biological target: T6, ELK3 (Homo sapiens, UniProt P41970 1-407)
# T6 sequence: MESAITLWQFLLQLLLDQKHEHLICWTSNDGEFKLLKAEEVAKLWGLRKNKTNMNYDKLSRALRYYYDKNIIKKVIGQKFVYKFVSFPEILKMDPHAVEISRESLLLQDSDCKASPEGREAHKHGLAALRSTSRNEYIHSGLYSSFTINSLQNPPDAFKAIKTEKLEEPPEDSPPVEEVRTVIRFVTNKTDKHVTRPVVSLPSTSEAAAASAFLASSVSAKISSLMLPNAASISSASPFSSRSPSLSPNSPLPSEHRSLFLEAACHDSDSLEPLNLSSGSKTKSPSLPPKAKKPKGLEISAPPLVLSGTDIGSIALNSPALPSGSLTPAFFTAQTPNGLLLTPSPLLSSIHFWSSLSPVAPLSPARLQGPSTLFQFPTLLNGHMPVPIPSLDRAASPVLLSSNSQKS
# How it was run: as §1
# [10] = biological target: T7, FEV (Homo sapiens, UniProt Q99581 1-238)
# T7 sequence: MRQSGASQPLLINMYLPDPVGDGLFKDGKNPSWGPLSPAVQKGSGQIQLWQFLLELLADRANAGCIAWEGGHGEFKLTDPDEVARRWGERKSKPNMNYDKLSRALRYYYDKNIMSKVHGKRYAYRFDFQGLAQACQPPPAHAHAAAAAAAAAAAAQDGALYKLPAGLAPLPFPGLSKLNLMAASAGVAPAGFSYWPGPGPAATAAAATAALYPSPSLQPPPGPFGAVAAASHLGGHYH
# How it was run: as §1
# [11] = biological target: ETV5 (Homo sapiens, UniProt P41161 1-510)
# Sequence of ETV5 (P41161 whole entry): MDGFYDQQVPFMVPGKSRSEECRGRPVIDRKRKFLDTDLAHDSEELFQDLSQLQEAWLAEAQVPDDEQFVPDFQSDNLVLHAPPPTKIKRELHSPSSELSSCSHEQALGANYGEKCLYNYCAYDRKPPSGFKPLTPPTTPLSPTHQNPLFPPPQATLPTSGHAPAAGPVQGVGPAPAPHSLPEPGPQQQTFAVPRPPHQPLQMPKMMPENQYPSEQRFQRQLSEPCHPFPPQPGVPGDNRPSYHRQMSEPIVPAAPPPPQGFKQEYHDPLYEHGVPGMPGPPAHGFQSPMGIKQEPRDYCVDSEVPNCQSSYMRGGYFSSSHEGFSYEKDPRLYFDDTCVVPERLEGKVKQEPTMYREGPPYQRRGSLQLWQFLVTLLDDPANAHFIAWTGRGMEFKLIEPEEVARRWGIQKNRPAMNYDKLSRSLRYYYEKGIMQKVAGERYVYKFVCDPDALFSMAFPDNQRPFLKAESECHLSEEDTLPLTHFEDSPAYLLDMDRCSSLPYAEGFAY
# How it was run: as §1
# [12] = biological target: T8, SPIC (Homo sapiens, UniProt Q8N5J4 1-248)
# T8 sequence: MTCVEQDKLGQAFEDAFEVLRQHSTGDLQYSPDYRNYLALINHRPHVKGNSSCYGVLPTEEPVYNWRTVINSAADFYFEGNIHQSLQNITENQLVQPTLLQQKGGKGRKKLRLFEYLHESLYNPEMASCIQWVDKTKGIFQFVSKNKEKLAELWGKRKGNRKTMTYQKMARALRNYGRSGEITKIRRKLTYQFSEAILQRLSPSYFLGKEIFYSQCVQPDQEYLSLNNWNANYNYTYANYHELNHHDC
# How it was run: as §1
# [13] = biological target: ELF4 (Homo sapiens, UniProt Q99607 1-663)
# Sequence of ELF4 (Q99607 whole entry): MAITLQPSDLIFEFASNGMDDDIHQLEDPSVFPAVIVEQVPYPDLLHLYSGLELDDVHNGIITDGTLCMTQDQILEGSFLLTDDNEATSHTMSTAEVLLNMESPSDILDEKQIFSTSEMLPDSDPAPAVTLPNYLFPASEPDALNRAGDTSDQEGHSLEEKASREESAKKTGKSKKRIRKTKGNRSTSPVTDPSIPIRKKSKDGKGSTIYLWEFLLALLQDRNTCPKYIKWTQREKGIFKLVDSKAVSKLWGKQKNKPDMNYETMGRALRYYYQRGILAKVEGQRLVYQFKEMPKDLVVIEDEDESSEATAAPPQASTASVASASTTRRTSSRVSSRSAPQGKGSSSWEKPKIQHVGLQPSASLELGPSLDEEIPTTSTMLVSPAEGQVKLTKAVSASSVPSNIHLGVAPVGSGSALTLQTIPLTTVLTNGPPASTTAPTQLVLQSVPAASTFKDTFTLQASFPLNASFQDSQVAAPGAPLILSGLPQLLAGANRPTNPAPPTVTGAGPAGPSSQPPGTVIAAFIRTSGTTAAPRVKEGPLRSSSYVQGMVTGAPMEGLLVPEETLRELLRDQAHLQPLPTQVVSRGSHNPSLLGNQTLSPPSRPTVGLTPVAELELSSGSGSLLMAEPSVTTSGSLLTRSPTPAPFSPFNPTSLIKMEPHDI
# How it was run: as §1
# [14] = biological target: T9, ELK4 (Homo sapiens, UniProt P28324-2 1-405)
# T9 sequence: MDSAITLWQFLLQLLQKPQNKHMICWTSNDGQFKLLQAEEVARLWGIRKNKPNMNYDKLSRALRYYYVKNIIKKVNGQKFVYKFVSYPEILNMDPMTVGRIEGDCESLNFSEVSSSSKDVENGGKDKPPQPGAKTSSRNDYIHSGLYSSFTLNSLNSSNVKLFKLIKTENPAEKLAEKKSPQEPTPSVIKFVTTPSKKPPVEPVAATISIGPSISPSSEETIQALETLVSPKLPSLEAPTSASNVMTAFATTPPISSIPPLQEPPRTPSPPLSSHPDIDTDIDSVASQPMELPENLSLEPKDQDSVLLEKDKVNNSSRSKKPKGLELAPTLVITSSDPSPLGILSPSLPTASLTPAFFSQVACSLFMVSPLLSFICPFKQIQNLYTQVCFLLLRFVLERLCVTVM
# How it was run: as §1
# [15] = biological target: T10, ETV2 (Homo sapiens, UniProt O00321 1-342)
# T10 sequence: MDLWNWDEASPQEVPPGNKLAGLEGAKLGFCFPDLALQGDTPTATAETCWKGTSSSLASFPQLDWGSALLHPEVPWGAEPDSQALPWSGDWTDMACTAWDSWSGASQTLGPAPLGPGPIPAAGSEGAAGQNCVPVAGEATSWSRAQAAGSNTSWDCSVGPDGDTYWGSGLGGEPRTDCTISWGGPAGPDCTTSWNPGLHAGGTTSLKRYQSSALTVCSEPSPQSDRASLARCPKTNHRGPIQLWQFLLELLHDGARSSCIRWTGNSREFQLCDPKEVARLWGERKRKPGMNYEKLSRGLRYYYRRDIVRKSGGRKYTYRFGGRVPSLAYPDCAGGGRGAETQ
# How it was run: as §1
# [16] = biological target: T11, ELF3 (Homo sapiens, UniProt P78545 1-371)
# T11 sequence: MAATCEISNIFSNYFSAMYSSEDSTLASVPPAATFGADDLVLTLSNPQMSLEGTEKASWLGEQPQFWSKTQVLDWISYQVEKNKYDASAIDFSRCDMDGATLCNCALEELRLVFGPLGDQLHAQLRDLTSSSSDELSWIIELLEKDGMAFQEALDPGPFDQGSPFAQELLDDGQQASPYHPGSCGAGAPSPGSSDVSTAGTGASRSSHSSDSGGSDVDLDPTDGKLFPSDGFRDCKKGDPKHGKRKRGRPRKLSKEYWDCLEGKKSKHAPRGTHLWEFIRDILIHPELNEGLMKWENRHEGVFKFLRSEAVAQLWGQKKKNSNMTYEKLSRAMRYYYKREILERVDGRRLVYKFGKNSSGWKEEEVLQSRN
# How it was run: as §1
# [17] = biological target: ETV1 (Homo sapiens, UniProt P50549 1-477)
# Sequence of ETV1 (P50549 whole entry): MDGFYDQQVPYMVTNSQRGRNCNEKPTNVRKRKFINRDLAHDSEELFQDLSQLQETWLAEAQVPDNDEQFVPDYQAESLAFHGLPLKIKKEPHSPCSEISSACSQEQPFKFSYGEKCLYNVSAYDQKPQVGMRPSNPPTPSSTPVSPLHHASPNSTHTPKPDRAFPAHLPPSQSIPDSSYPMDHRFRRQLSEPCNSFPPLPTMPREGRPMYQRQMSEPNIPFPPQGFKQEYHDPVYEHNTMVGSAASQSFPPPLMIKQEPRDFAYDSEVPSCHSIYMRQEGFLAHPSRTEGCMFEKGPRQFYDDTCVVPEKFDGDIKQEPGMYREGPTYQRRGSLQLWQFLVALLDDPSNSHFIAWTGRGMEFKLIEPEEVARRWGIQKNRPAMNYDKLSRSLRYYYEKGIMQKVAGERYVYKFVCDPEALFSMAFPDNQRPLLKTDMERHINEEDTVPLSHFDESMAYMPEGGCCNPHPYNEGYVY
# How it was run: as §1
Sequence,binding signal [1],binding signal [2],binding signal [3],binding signal [4],binding signal [5],binding signal [6],binding signal [7],binding signal [8],binding signal [9],binding signal [10],binding signal [11],binding signal [12],binding signal [13],binding signal [14],binding signal [15],binding signal [16],binding signal [17]
CACTAC,"1.38 fold enrichment (6-mer frequency, TF over GST control)","1.37 fold enrichment (6-mer frequency, TF over GST control)","1.36 fold enrichment (6-mer frequency, TF over GST control)","1.31 fold enrichment (6-mer frequency, TF over GST control)","1.33 fold enrichment (6-mer frequency, TF over GST control)","1.28 fold enrichment (6-mer frequency, TF over GST control)","1.17 fold enrichment (6-mer frequency, TF over GST control)","1.36 fold enrichment (6-mer frequency, TF over GST control)","1.27 fold enrichment (6-mer frequency, TF over GST control)","1.35 fold enrichment (6-mer frequency, TF over GST control)","1.3 fold enrichment (6-mer frequency, TF over GST control)","1.14 fold enrichment (6-mer frequency, TF over GST control)","1.27 fold enrichment (6-mer frequency, TF over GST control)","1.37 fold enrichment (6-mer frequency, TF over GST control)","1.34 fold enrichment (6-mer frequency, TF over GST control)","1.3 fold enrichment (6-mer frequency, TF over GST control)","1.21 fold enrichment (6-mer frequency, TF over GST control)"
TGCCAC,"1.21 fold enrichment (6-mer frequency, TF over GST control)","1.2 fold enrichment (6-mer frequency, TF over GST control)","1.14 fold enrichment (6-mer frequency, TF over GST control)","1.26 fold enrichment (6-mer frequency, TF over GST control)","1.18 fold enrichment (6-mer frequency, TF over GST control)","1.23 fold enrichment (6-mer frequency, TF over GST control)","1.21 fold enrichment (6-mer frequency, TF over GST control)","1.13 fold enrichment (6-mer frequency, TF over GST control)","1.23 fold enrichment (6-mer frequency, TF over GST control)","1.32 fold enrichment (6-mer frequency, TF over GST control)","1.14 fold enrichment (6-mer frequency, TF over GST control)","1.19 fold enrichment (6-mer frequency, TF over GST control)","1.26 fold enrichment (6-mer frequency, TF over GST control)","1.42 fold enrichment (6-mer frequency, TF over GST control)","1.14 fold enrichment (6-mer frequency, TF over GST control)","1.44 fold enrichment (6-mer frequency, TF over GST control)","1.26 fold enrichment (6-mer frequency, TF over GST control)"
